{
  "source": "paper PMC5515408",
  "about": "“Sequence-specific DNA binding by MYC/MAX to low-affinity non-E-box motifs”",
  "note": "The full ranking holds about 5,000 sequences; the median of “log2 normalized fluorescence” is about 0.089, and the highest 2% start at about 0.81. This is one part of a sample in which the highest values are shown more often than they occur.",
  "data": [
    {"biological_target": "MYC (p64);MAX (p21), in MYC:MAX (human;human, UniProt P01106-1;P61244-2 1-439;1-151, |)", "sequence (P01106 16-454, chain 1 of 2)": "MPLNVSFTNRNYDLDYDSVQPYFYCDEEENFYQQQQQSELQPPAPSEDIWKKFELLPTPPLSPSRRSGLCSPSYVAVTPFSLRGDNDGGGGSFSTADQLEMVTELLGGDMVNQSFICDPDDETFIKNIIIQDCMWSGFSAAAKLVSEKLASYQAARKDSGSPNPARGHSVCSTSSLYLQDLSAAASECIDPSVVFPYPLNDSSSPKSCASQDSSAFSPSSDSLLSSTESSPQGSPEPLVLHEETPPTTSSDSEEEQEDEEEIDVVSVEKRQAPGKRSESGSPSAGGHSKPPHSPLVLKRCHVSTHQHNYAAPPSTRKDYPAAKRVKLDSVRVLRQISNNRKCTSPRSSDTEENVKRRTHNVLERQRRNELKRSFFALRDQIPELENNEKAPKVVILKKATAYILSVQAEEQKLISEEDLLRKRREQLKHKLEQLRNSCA", "sequence (P61244 other isoform, or with tags, fused parts or gaps |, chain 2 of 2)": "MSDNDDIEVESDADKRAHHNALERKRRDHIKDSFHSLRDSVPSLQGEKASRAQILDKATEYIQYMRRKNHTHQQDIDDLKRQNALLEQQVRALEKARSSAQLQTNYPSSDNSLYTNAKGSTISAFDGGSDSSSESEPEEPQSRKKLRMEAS", "assay": "protein-binding microarray (anti-MAX antibody); PBM: 15 mM Tris-HCl pH 7.5, 100 mM KCl, 0.075% NP40, 7.5 mM beta-mercaptoethanol, 375 ng/ul BSA, 8 ng/ul poly(dA-dT):(dA-dT), 550 ng complex, 60 min, room tempe; high values mean tight binding", "details": "protein: recombinant;recombinant; tags: 6xHis;6xHis; copies: 1;1; label: 3' end of printed strand (linker) attached to glass slide; dsDNA, one strand shown", "procedure,_shortened": "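A custom Agilent glass array held ~5000 unique 12-nt sequences in triplicate spots, made double-stranded by primer extension. His-tagged human MYC:MAX or MAX:MAX dimers (550 ng, produced in E. coli) were applied for 60 min at room temperature in Tris-KCl buffer, pH 7.5, with NP40, BSA and poly(dA-dT) competitor. Anti-MAX and secondary antibodies detected bound protein, with scanning at 543 nm, and binding is given as log2 normalized fluorescence.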", "values": [
      {"sequence": "CCGGCTAACACATGGTATTAATAGCTAAGATTACTATATCGACG", "binding signal": "0.6 log2 normalized fluorescence"},
      {"sequence": "CCGGCAGACAAGTGCTATTAATAGCTAAGATTACTATATCGACG", "binding signal": "0.353 log2 normalized fluorescence"},
      {"sequence": "CCGGCTGATGTAATGTATTAATAGCTAAGATTACTATATCGACG", "binding signal": "0.000857 log2 normalized fluorescence"},
      {"sequence": "CCGGCTATCACGTGGGATTAATAGCTAAGATTACTATATCGACG", "binding signal": "0.804 log2 normalized fluorescence"},
      {"sequence": "CCGGCTGACACGTGCCCTTAATAGCTAAGATTACTATATCGACG", "binding signal": "0.7 log2 normalized fluorescence"},
      {"sequence": "CCGGCTGACACGAGGTATTAATAGCTAAGATTACTATATCGACG", "binding signal": "0.625 log2 normalized fluorescence"},
      {"sequence": "CCGGCTGCCACGTGGAATTAATAGCTAAGATTACTATATCGACG", "binding signal": "0.873 log2 normalized fluorescence"},
      {"sequence": "CCGGCTGACACGTTAGATTAATAGCTAAGATTACTATATCGACG", "binding signal": "0.482 log2 normalized fluorescence"},
      {"sequence": "CCGGCTGACACGTGGAATTAATAGCTAAGATTACTATATCGACG", "binding signal": "0.698 log2 normalized fluorescence"},
      {"sequence": "CCGGCTGACCAGTTGTATTAATAGCTAAGATTACTATATCGACG", "binding signal": "0.159 log2 normalized fluorescence"},
      {"sequence": "CCGGCTGACACGTAGTGTTAATAGCTAAGATTACTATATCGACG", "binding signal": "0.396 log2 normalized fluorescence"},
      {"sequence": "CCGGCTGAAGGATGGTATTAATAGCTAAGATTACTATATCGACG", "binding signal": "0.0538 log2 normalized fluorescence"},
      {"sequence": "CCGGCACACACGTGGTATTAATAGCTAAGATTACTATATCGACG", "binding signal": "0.804 log2 normalized fluorescence"},
      {"sequence": "CCGGCTGATCCCGCGTATTAATAGCTAAGATTACTATATCGACG", "binding signal": "0.218 log2 normalized fluorescence"},
      {"sequence": "CCGGCGGACCCGTGGTATTAATAGCTAAGATTACTATATCGACG", "binding signal": "0.439 log2 normalized fluorescence"},
      {"sequence": "CCGGCTGATTACGAGTATTAATAGCTAAGATTACTATATCGACG", "binding signal": "0.0125 log2 normalized fluorescence"},
      {"sequence": "CCGGCTGAACCGATGTATTAATAGCTAAGATTACTATATCGACG", "binding signal": "0.0618 log2 normalized fluorescence"},
      {"sequence": "CCGGCTGAAACCGCGTATTAATAGCTAAGATTACTATATCGACG", "binding signal": "0.25 log2 normalized fluorescence"},
      {"sequence": "CCGGCGACCACGTGGTATTAATAGCTAAGATTACTATATCGACG", "binding signal": "0.741 log2 normalized fluorescence"},
      {"sequence": "CCGGCTGACACGTGTAGTTAATAGCTAAGATTACTATATCGACG", "binding signal": "0.834 log2 normalized fluorescence"},
      {"sequence": "CCGGCTGGAGCGTGGTATTAATAGCTAAGATTACTATATCGACG", "binding signal": "0.418 log2 normalized fluorescence"},
      {"sequence": "CCGGCGGCCACGTGGTATTAATAGCTAAGATTACTATATCGACG", "binding signal": "0.783 log2 normalized fluorescence"},
      {"sequence": "CCGGCTGACACGTGGCCTTAATAGCTAAGATTACTATATCGACG", "binding signal": "0.897 log2 normalized fluorescence"},
      {"sequence": "CCGGCTGACACGTGCAATTAATAGCTAAGATTACTATATCGACG", "binding signal": "0.779 log2 normalized fluorescence"},
      {"sequence": "CCGGCAGACACGCGGTCTTAATAGCTAAGATTACTATATCGACG", "binding signal": "0.8 log2 normalized fluorescence"},
      {"sequence": "CCGGCCGACACGTGTTATTAATAGCTAAGATTACTATATCGACG", "binding signal": "0.999 log2 normalized fluorescence"},
      {"sequence": "CCGGCTGAGCATGCGTATTAATAGCTAAGATTACTATATCGACG", "binding signal": "0.461 log2 normalized fluorescence"},
      {"sequence": "CCGGCTGACACGTGTGTTTAATAGCTAAGATTACTATATCGACG", "binding signal": "0.7 log2 normalized fluorescence"},
      {"sequence": "CCGGCTGAACATGGGTATTAATAGCTAAGATTACTATATCGACG", "binding signal": "0.288 log2 normalized fluorescence"},
      {"sequence": "CCGGCTGACAACTGGTTTTAATAGCTAAGATTACTATATCGACG", "binding signal": "0.195 log2 normalized fluorescence"},
      {"sequence": "CCGGCTGAACACACGTATTAATAGCTAAGATTACTATATCGACG", "binding signal": "0.419 log2 normalized fluorescence"},
      {"sequence": "CCGGCTGACACGTGGGTTTAATAGCTAAGATTACTATATCGACG", "binding signal": "0.725 log2 normalized fluorescence"},
      {"sequence": "CCGGCAGACTCGTTGTATTAATAGCTAAGATTACTATATCGACG", "binding signal": "0.374 log2 normalized fluorescence"},
      {"sequence": "CCGGCAGACACGTCGTATTAATAGCTAAGATTACTATATCGACG", "binding signal": "0.32 log2 normalized fluorescence"},
      {"sequence": "CCGGCTGAACCAGTGTATTAATAGCTAAGATTACTATATCGACG", "binding signal": "0.036 log2 normalized fluorescence"},
      {"sequence": "CCGGCTGAGGCTATGTATTAATAGCTAAGATTACTATATCGACG", "binding signal": "-0.0462 log2 normalized fluorescence"},
      {"sequence": "CCGGCCGACATGTAGTATTAATAGCTAAGATTACTATATCGACG", "binding signal": "0.368 log2 normalized fluorescence"},
      {"sequence": "CCGGCTGACCTCCCGTATTAATAGCTAAGATTACTATATCGACG", "binding signal": "0.167 log2 normalized fluorescence"}
    ]}
  ]
}
